Laboratory results from PubChem BioAssay (EPA / NIEHS).
Activity calls are given as the source filed them. The calls were made as follows: active = hit-call score of the fitted dose curve at least 0.9, where 1 is the maximum; inactive = score below 0.9.

Read-out: Urokinase-type plasminogen activator receptor (uPAR), PLAUR (gene 5329)
Assay: BSK_BE3C_uPAR: BioMAP Diversity Plus: BE3C Assay for Urokinase-type plasminogen activator receptor (uPAR) Biomarker Activity (AID 2283039);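 as to outcome: uPAR protein level measured by ELISA on the cells; cells exposed to compound for one day before measurement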
Conditions: primary human bronchial epithelial cells; actives raise or lower the signal
In short: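 A uPAR ELISA serves as the readout, taken 24 h after treating primary human bronchial epithelial cells. Responses in either direction are fitted against DMSO, which defines baseline activity.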

Compound	outcome	AC50
CCS(=O)(=O)c1cccnc1S(=O)(=O)NC(=O)Nc1nc(OC)cc(OC)n1	inactive	–
CCOC1Oc2ccc(OS(C)(=O)=O)cc2C1(C)C (configuration not stated)	inactive	–
[2H]C1([2H])[n+]2ccccc2-c2cccc[n+]2C1([2H])[2H]	–	2.68 µM (active)
O=C(O)CCCOc1ccc(Cl)cc1Cl	inactive	–
CC(C)N(C(=O)COc1nnc(C(F)(F)F)s1)c1ccc(F)cc1	inactive	–
O=C(NC(=O)c1c(F)cccc1F)Nc1ccc(OC(F)(F)C(F)OC(F)(F)F)c(Cl)c1 (configuration not stated)	inactive	–
N#Cc1c(Cl)c(Cl)c(Cl)c(C#N)c1Cl	–	3.98 µM (active)
COC(=O)c1ccccc1S(=O)(=O)NC(=O)N(C)c1nc(C)nc(OC)n1	inactive	–
CNC(=O)Oc1cccc(N=CN(C)C)c1	inactive	–
CCN(CC)C(=O)SCc1ccc(Cl)cc1	inactive	–
Clc1ccccc1-c1nnc(-c2ccccc2Cl)nn1	inactive	–
COC(=O)c1ccccc1CS(=O)(=O)NC(=O)Nc1nc(OC)cc(OC)n1	inactive	–
Cc1cc(C)nc(NC(=O)NS(=O)(=O)c2ccccc2C(=O)OC2COC2)n1	inactive	–
CC1(c2ccc(Oc3ccccc3)cc2)OC(=O)N(Nc2ccccc2)C1=O (configuration not stated)	inactive	–
CCOc1nc(NC)nc(NC(=O)NS(=O)(=O)c2ccccc2C(=O)OC)n1	inactive	–
CCc1ccc(C(=O)NN(C(=O)c2cc(C)cc(C)c2)C(C)(C)C)cc1	inactive	–
O=[N+]([O-])c1c(Cl)c(Cl)c(Cl)c(Cl)c1Cl	inactive	–
CCC(C)(C)C(=O)OC1=C(c2ccc(Cl)cc2Cl)C(=O)OC12CCCCC2	–	36.4 µM (active)
CCC(C)(NC(=O)c1cc(Cl)c(C)c(Cl)c1)C(=O)CCl (configuration not stated)	–	31.5 µM (active)
COc1nn(CSP(=S)(OC)OC)c(=O)s1	inactive	–
C#CCN1C(=O)COc2cc(F)c(N3C(=O)C4=C(CCCC4)C3=O)cc21	inactive	–
CC(C)(C)C(O)/C(=C\c1ccc(Cl)cc1Cl)n1cncn1 (configuration not stated)	–	20 µM (active)
COP(=O)(OC)OC=C(Cl)Cl	–	6.12 µM (active)
ClC1C(Cl)C(Cl)C(Cl)C(Cl)C1Cl (configuration not stated)	inactive	–
CC1(C)C(C=C(Cl)Cl)C1C(=O)OC(C#N)c1ccc(F)c(Oc2ccccc2)c1 (configuration not stated)	inactive	–
COP(=S)(OC)Oc1ccc([N+](=O)[O-])cc1	inactive	–
CC[C@H](C)[C@H]1O[C@]2(C=C[C@@H]1C)C[C@@H]1C[C@@H](C/C=C(\C)[C@@H](O[C@H]3C[C@H](OC)[C@@H](O[C@H]4C[C@H](OC)[C@@H](O)[C@H](C)O4)[C@H](C)O3)[C@@H](C)/C=C/C=C3\CO[C@@H]4[C@H](O)C(C)=C[C@@H](C(=O)O1)[C@]34O)O2 (tested in a mixture with another compound)	–	6.13 µM (active)
